Measurements reported in PubChem BioAssay (Tox21).
Results filed as inconclusive are left out. Calls of active or inactive are those of the source. Unless noted, calls follow the shape of the dose curve; as a rule, active = well fitted curve in the direction sought with a large enough effect in the repeat runs; inconclusive = weak or mixed curves; inactive = no such curve, though single readings can be large; an effect the other way counts as inactive or inconclusive.

Assays:
[1] = qHTS assay to identify small molecule antagonists of the thyroid receptor (TR) signaling pathway - cell viability counter screen (AID 743064); also: nearly all actives have a fitted effect of over 50% in size
Summary of the method: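 GH3.TRE-Luc rat pituitary cells carrying a TRE-luciferase reporter were treated with compound plus 1 nM T3 (final) for 23.5 h at 37 °C. Viability was then read in the same wells by CellTiter-Fluor fluorescence after a further 30 min.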

[2] = qHTS assay to identify small molecule antagonists of the thyroid receptor (TR) signaling pathway (AID 743065); also: nearly all actives have a fitted effect of over 55% in size
Summary of the method: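 Antagonism measured as loss of luciferase signal in GH3 cells stably carrying a TRE-luciferase reporter, co-treated with compound and T3 (1 nM final) for 23.5 h at 37 C. Viability was read in the same well by CellTiter-Fluor.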

[3] = system: thyroid hormone receptor (rat, GH3 cells); experiment: qHTS assay to identify small molecule agonists of the thyroid receptor (TR) signaling pathway (AID 743066; calls by dose curve)
[4] = target: Estrogen receptor (Homo sapiens) (UniProt P03372); experiment: qHTS assay to identify small molecule antagonists of the estrogen receptor alpha (ER-alpha) signaling pathway (AID 743069; active = well fitted curve in the direction sought with a large enough effect in the signal ratio in the repeat runs, not every such curve was filed as active; the % refers to the signal ratio)
Estrogen receptor (Homo sapiens), sequence (P03372 whole entry, looked up): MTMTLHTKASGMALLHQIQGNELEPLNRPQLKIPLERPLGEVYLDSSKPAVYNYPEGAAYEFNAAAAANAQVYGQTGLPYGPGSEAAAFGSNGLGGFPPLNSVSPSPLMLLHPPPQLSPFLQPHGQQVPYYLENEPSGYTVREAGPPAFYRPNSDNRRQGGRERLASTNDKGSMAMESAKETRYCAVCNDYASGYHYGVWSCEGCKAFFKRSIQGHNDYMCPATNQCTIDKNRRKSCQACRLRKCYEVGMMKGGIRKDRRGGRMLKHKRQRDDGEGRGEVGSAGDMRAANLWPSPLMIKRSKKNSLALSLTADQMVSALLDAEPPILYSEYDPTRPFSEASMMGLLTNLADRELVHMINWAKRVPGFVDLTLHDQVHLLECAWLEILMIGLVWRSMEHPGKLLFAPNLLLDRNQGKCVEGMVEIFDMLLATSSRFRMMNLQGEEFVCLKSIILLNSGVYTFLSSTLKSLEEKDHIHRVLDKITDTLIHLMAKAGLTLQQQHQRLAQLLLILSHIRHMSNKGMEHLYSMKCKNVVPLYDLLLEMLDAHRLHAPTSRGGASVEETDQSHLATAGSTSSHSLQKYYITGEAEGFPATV
Summary of the method: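 Compound effects are measured against 17beta-estradiol stimulation in HEK293 cells with a UAS-controlled beta-lactamase reporter for ER-alpha. Exposure lasts 18 hr at 37C; LiveBLAzer B/G FRET substrate follows for 2 hr at room temperature.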

[5] = qHTS assay to identify small molecule antagonists of the estrogen receptor alpha (ER-alpha) signaling pathway - cell viability counter screen (AID 743074; calls by dose curve;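 also: HEK293 cells carrying ER-alpha-UAS-bla reporter stimulated with 17beta-estradiol; nearly all actives have a fitted effect of over 45% in size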)
[6] = target: Estrogen receptor (Homo sapiens) (UniProt P03372); experiment: qHTS assay to identify small molecule agonists of the estrogen receptor alpha (ER-alpha) signaling pathway (AID 743075; calls by dose curve)
[7] = target: Estrogen receptor (Homo sapiens) (UniProt P03372); experiment: qHTS assay to identify small molecule agonists of the estrogen receptor alpha (ER-alpha) signaling pathway using the BG1 cell line (AID 743079); details: BG1Luc4E2 cells, ERE-luciferase agonist, 22 h; also: nearly all actives have a fitted effect of over 20% in size
[8] = qHTS assay to identify small molecule antagonists of the estrogen receptor alpha (ER-alpha) signaling pathway using the BG1 cell line (AID 743080; calls by dose curve;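 also: BG1 cells stimulated with 17beta-estradiol alongside compound; nearly all actives have a fitted effect of over 25% in size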)
Summary of the method: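 Endogenous full-length ER-alpha in BG1-Luc-4E2 cells drives a stably integrated 4×ERE luciferase gene; compounds were tested against 17beta-estradiol over 21.5 h, with luminescence and multiplexed viability fluorescence recorded.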

[9] = qHTS assay to identify small molecule antagonists of the estrogen receptor alpha (ER-alpha) signaling pathway using the BG1 cell line - cell viability counter screen (AID 743081);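 also: compound given together with 17beta-estradiol as the ER stimulus; nearly all actives have a fitted effect of over 45% in size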
[10] = target: Aromatase (Homo sapiens) (UniProt P11511); experiment: qHTS assay to identify aromatase inhibitors (AID 743083); also: nearly all actives have a fitted effect of over 55% in size
Aromatase (Homo sapiens), sequence (P11511 whole entry, looked up): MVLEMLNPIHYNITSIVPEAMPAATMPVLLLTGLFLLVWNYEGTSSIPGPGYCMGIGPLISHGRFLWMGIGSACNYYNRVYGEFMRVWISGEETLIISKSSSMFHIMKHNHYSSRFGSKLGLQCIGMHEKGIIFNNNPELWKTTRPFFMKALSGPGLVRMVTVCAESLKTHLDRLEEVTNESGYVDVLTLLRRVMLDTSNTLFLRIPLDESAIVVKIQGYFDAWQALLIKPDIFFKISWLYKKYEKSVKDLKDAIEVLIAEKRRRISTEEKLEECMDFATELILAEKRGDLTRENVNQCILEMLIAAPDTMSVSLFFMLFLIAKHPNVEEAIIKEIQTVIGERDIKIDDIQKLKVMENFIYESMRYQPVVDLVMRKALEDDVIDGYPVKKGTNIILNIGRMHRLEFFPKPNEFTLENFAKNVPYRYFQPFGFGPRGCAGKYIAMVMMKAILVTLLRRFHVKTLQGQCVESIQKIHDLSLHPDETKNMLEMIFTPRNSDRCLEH

[11] = qHTS assay to identify aromatase inhibitors - cell viability counter screen (AID 743084);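 also: cells stimulated with testosterone during compound exposure; nearly all actives have a fitted effect of over 55% in size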
[12] = qHTS assay to identify small molecule that activate the aryl hydrocarbon receptor (AhR) signaling pathway - cell viability counter screen (AID 743086);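 also: HepG2 liver cells carrying the AhR DRE luciferase reporter; nearly all actives have a fitted effect of over 45% in size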
Summary of the method: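 Cytotoxicity counter screen: CellTiter-Fluor signal (30 min, 37 C) in 4000 HepG2 cells/well carrying the DRE-luciferase reporter, following 24 h compound exposure at 37 C.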

[13] = target: Peroxisome proliferator-activated receptor gamma (Homo sapiens) (UniProt P37231); experiment: qHTS assay to identify small molecule antagonists of the peroxisome proliferator-activated receptor gamma (PPARg) signaling pathway (AID 743191; calls by dose curve; also: nearly all actives have a fitted effect of over 30% in size)
Peroxisome proliferator-activated receptor gamma (Homo sapiens), sequence (P37231 whole entry, looked up): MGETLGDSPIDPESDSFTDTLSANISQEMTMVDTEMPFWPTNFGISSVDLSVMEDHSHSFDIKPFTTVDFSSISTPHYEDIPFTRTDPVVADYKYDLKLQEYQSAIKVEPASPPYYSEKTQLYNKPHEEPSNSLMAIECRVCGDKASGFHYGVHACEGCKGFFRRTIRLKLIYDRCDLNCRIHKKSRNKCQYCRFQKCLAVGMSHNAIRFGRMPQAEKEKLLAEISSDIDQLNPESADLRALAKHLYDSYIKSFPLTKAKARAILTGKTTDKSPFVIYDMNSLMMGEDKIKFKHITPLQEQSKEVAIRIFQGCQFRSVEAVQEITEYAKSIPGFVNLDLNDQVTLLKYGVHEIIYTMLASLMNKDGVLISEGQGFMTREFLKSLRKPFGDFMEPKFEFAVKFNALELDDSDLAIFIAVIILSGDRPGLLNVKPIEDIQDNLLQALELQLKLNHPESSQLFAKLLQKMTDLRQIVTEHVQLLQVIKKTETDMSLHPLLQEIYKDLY
Summary of the method: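 Beta-lactamase reporter under UAS control in HEK293H PPARg-bla cells; compound treatment 17 h at 37C. Read-out: fluorescence intensity after 1 h room-temperature incubation with LiveBLAzer B/G FRET substrate.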

[14] = qHTS assay for small molecule agonists of the antioxidant response element (ARE) signaling pathway - cell viability counter screen (AID 743203; calls by dose curve; also: nearly all actives have a fitted effect of over 55% in size)
Summary of the method: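 Seeded at 2,000 cells/well, ARE-bla HepG2 cells were incubated 5 hrs before compound addition. After 16 hrs of treatment at 37C with 5% CO2, CellTiter-Glo reagent was added and luminescence read 30 min later.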

[15] = qHTS assay for small molecule activators of the heat shock response signaling pathway - cell viability counter screen (AID 743209); also: nearly all actives have a fitted effect of over 50% in size
Summary of the method: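 First, HSE-bla HeLa cells were seeded at 1500 cells/well and kept overnight at 37 C. Next, compounds were pinned in and incubated 5 h. After the FRET substrate step, CellTiter-Glo was added and luminescence read 30 min later.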

[16] = target: Peroxisome proliferator-activated receptor gamma (Homo sapiens) (UniProt P37231); experiment: qHTS assay to identify small molecule agonists of the peroxisome proliferator-activated receptor gamma (PPARg) signaling pathway (AID 743094; active = well fitted activation curve with a large enough effect in the signal ratio in the repeat runs, not every such curve was filed as active; the % refers to the signal ratio)
Summary of the method: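 Quantitative HTS agonist mode: stable HEK293H line with UAS-beta-lactamase reporter under PPARg control, 17 h compound exposure at 37C, fluorescence after 1 h FRET substrate loading at room temperature.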

[17] = qHTS assay for small molecule agonists of the antioxidant response element (ARE) signaling pathway (AID 743202; active = well fitted activation curve with a large enough effect in the signal ratio in the repeat runs, not every such curve was filed as active; the % refers to the signal ratio)
Summary of the method: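 An ARE-responsive beta-lactamase gene stably integrated in HepG2 cells serves as reporter. After 5 h plating and 16 h compound incubation at 37 C, fluorescence of the B/G FRET substrate was measured.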

[18] = qHTS assay for small molecule activators of the heat shock response signaling pathway (AID 743210; active = well fitted activation curve with a large enough effect in the signal ratio in the repeat runs, with a control signal flat, not every such curve was filed as active; the % refers to the signal ratio;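 also: HeLa cells with beta-lactamase reporter driven by heat shock elements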)
Summary of the method: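 In HSE-bla HeLa cells, 5 h compound incubation (37 C) precedes addition of LiveBLAzer B/G substrate; after 2.5 h at room temperature, fluorescence intensity indicates reporter induction.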

[19] = target: Aryl hydrocarbon receptor (Homo sapiens) (UniProt P35869); experiment: qHTS assay to identify small molecule that activate the aryl hydrocarbon receptor (AhR) signaling pathway (AID 743085);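 also: HG2L7.5c1 human HepG2 liver cells with stably integrated DRE-driven firefly reporter; nearly all actives have a fitted effect of over 15% in size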
Aryl hydrocarbon receptor (Homo sapiens), sequence (P35869 whole entry, looked up): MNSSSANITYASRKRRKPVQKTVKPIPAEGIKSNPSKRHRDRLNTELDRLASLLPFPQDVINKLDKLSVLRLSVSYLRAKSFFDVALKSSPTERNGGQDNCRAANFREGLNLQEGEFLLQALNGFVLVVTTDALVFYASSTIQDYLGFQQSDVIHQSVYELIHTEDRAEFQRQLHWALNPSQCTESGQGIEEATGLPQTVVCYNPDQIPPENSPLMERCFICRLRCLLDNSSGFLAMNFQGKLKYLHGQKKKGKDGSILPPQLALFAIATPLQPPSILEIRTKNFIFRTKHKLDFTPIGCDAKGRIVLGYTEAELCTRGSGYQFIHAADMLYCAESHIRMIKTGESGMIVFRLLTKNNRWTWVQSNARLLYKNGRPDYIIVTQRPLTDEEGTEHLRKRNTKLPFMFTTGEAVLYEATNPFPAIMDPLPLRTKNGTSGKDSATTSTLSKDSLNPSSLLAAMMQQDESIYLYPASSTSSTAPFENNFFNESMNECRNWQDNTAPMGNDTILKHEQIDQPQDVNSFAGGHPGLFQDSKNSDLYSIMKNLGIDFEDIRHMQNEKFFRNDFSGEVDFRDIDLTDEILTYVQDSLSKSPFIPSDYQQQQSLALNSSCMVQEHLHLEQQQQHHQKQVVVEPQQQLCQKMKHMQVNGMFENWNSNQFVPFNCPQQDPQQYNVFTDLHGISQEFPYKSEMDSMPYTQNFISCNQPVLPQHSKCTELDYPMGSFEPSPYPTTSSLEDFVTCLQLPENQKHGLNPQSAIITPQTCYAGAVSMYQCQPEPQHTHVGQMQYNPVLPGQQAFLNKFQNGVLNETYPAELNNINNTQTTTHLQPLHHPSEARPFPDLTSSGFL
Summary of the method: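 HepG2 cells (HG2L7.5c1) stably carrying a firefly luciferase reporter driven by 20 dioxin responsive elements were exposed to compound for 24 h at 37C after a 5 h settling period; luminescence rise (ONE-Glo) indicated activation.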

[20] = qHTS assay to identify small molecule antagonists of the peroxisome proliferator-activated receptor gamma (PPARg) signaling pathway - cell viability counter screen (AID 743194); details: Potency: co-treated with 50 nM rosiglitazone; also: nearly all actives have a fitted effect of over 55% in size
Summary of the method: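 Viability was measured as CellTiter-Glo luminescence in GeneBLAzer PPARg UAS-bla HEK293H cells. These cells had been exposed 17 h at 37 C to compounds together with rosiglitazone at 50 nM final, with the beta-lactamase readout taken in the same wells.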
% is scaled to controls: 0 for no effect and ±100 for the full control effect.

CC1CN1P(=O)(N1CC1C)N1CC1C (stereo not drawn)
inactive: Potency [1] | Potency [2] | Potency [3] | Potency [4] | outcome [5] | Potency [6] | activation ([7]; at 70.3 µM (top of the series)) -10.3% | Potency [8] | Potency [9] | Potency [10] | Potency [11] | outcome [12] | Potency [13] | Potency [14] | Potency [15]

N#Cc1ccncc1
inactive: Potency [1] | Potency [2] | Potency [3] | Potency [4] | outcome [5] | Potency [6] | activation ([7]; at 95 µM (top of the series)) 1.2% | Potency [8] | Potency [9] | Potency [10] | Potency [11] | outcome [12] | outcome [16] | Potency [13] | Potency [17] | Potency [14] | Potency [15] | outcome [18]

O=C1OC(c2ccc(O)c(S(=O)(=O)O)c2)(c2ccc(O)c(S(=O)(=O)O)c2)c2c(Br)c(Br)c(Br)c(Br)c21
inactive: Potency [1] | Potency [2] | Potency [3] | Potency [4] | outcome [5] | Potency [6] | activation ([7]; at 70.3 µM (top of the series)) -0.304% | Potency [8] | Potency [10] | Potency [11] | Potency [19] | outcome [12] | outcome [16] | Potency [13] | Potency [20] | Potency [14] | Potency [15] | outcome [18]

O=CNC(N1CCN(C(NC=O)C(Cl)(Cl)Cl)CC1)C(Cl)(Cl)Cl (stereo not drawn)
inactive: Potency [1] | Potency [2] | Potency [3] | Potency [4] | Potency [6] | activation ([7]; at 70.3 µM (top of the series)) -11.3% | Potency [8] | Potency [9] | Potency [10] | Potency [11] | Potency [19] | outcome [12] | Potency [13] | Potency [20] | Potency [17] | Potency [14] | Potency [15]

CNC(=O)Oc1ccccc1C1OCCO1
inactive: Potency [1] | Potency [2] | Potency [3] | Potency [4] | Potency [6] | activation ([7]; at 70.3 µM (top of the series)) -9.73% | Potency [8] | Potency [9] | Potency [10] | Potency [11] | outcome [12] | outcome [16] | Potency [13] | Potency [20] | Potency [17] | Potency [14]

CCCCCCBr
inactive: Potency [1] | Potency [2] | Potency [3] | outcome [5] | Potency [9] | Potency [10] | Potency [11] | Potency [19] | outcome [12] | Potency [20] | Potency [17] | Potency [14] | Potency [15] | outcome [18]
